# Data as given in PMC8384837, “Expanding the binding specificity for RNA recognition by a PUF domain”.
# Key:
# Assay in all cases: yeast three-hybrid, YBZ-1, SC-Leu-His + 0.5 mM 3-AT, 4 days
# Conditions in all cases: tags: N-Gal4 AD-HA kept; label: inside an RPR1-promoter hybrid RNA with tandem MS2 sites; ssRNA
# [1] = molecular target: PUM1 PUF domain R5-NQR (Homo sapiens, UniProt Q14671 828-1176, C1007N;R1008Q;Q1011R)
# Procedure, shortened: (§1)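 The interaction score is the logarithmic change in variant frequency from input to selection. It uses log2, with a pseudocount of 1 for absent variants, and frequencies came from PCR-amplified, Illumina-sequenced repeat regions. The libraries were Pumilio-1 PUF domains randomized at the three base-contacting residues per repeat, co-expressed with matching RNA elements in strain YBZ-1 (LexA–MS2 coat fusion, HIS3 reporter). Plating lasted four days on SC-Leu (input) or SC-Leu-His + 0.5 mM 3-AT (selection).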
# [2] = molecular target: PUM1 PUF domain R5-FNL (Homo sapiens, UniProt Q14671 828-1176, C1007F;R1008N;Q1011L)
# Procedure, shortened: as §1
# [3] = molecular target: PUM1 PUF domain R5-ISR (Homo sapiens, UniProt Q14671 828-1176, C1007I;R1008S;Q1011R)
# Procedure, shortened: as §1
# [4] = molecular target: PUM1 PUF domain R1-RLS (Homo sapiens, UniProt Q14671 828-1176, S863R;R864L;Q867S)
# Procedure, shortened: as §1
# [5] = molecular target: PUM1 PUF domain R3-TYF (Homo sapiens, UniProt Q14671 828-1176, C935T;R936Y;Q939F)
# Procedure, shortened: as §1
# [6] = molecular target: PUM1 PUF domain R4-NNA (Homo sapiens, UniProt Q14671 828-1176, H972N;Q975A)
# Procedure, shortened: as §1
# [7] = molecular target: PUM1 PUF domain R5-EYR (Homo sapiens, UniProt Q14671 828-1176, C1007E;R1008Y;Q1011R)
# Procedure, shortened: as §1
# [8] = molecular target: PUM1 PUF domain R3-MWH (Homo sapiens, UniProt Q14671 828-1176, C935M;R936W;Q939H)
# Procedure, shortened: as §1
# [9] = molecular target: T1, PUM1 PUF domain R6-FHS (Homo sapiens, UniProt Q14671 828-1176, N1043F;Y1044H;Q1047S)
# T1 sequence: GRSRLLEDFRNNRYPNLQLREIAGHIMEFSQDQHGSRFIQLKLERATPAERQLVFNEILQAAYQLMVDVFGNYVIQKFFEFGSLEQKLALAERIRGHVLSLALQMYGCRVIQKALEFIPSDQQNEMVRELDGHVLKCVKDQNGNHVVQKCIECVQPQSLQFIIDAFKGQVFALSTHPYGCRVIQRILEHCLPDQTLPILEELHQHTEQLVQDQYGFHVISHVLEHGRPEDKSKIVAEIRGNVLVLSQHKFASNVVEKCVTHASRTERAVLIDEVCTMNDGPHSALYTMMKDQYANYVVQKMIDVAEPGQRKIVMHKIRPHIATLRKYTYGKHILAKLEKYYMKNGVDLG
# Procedure, shortened: as §1
# [10] = molecular target: PUM1 PUF domain R8-IHR (Homo sapiens, UniProt Q14671 828-1176, N1122I;Y1123H;Q1126R)
# Procedure, shortened: as §1
# [11] = molecular target: PUM1 PUF domain R4-DHT (Homo sapiens, UniProt Q14671 828-1176, N971D;Q975T)
# Procedure, shortened: as §1
# [12] = molecular target: PUM1 PUF domain R5-QQC (Homo sapiens, UniProt Q14671 828-1176, C1007Q;R1008Q;Q1011C)
# Procedure, shortened: as §1
# [13] = molecular target: PUM1 PUF domain R5-QHE (Homo sapiens, UniProt Q14671 828-1176, C1007Q;R1008H;Q1011E)
# Procedure, shortened: as §1
# [14] = molecular target: PUM1 PUF domain R2-SWG (Homo sapiens, UniProt Q14671 828-1176, N899S;Y900W;Q903G)
# Procedure, shortened: as §1
# [15] = molecular target: PUM1 PUF domain R3-RSF (Homo sapiens, UniProt Q14671 828-1176, C935R;R936S;Q939F)
# Procedure, shortened: as §1
# [16] = molecular target: PUM1 PUF domain R3-IFA (Homo sapiens, UniProt Q14671 828-1176, C935I;R936F;Q939A)
# Procedure, shortened: as §1
# [17] = molecular target: PUM1 PUF domain R7-KSV (Homo sapiens, UniProt Q14671 828-1176, S1079K;N1080S;E1083V)
# Procedure, shortened: as §1
sequence,measurement,setting,value
GGCUAGAACUAGUGGAUCCCCCGGCGCCCGGCGGCUCGAGCCCGGGUAAGUGUUAAUAGUCUGCAUGCCGCCGGGCGCCAUGCCUGCAGGUCGACUCUAGAAAACAUG,binding signal,[1],4.88 log2 enrichment (interaction score)
same,binding signal,[2],3.47 log2 enrichment (interaction score)
GGCUAGAACUAGUGGAUCCCCCGGCGCCCGGCGGCUCGAGCCCGGGUAAGUGUCAAUAGUCUGCAUGCCGCCGGGCGCCAUGCCUGCAGGUCGACUCUAGAAAACAUG,binding signal,[1],4.31 log2 enrichment (interaction score)
same,binding signal,[3],3.12 log2 enrichment (interaction score)
GGCUAGAACUAGUGGAUCCCCCGGCGCCCGGCGGCUCGAGCCCGGGUAAGUGUAAAUCGUCUGCAUGCCGCCGGGCGCCAUGCCUGCAGGUCGACUCUAGAAAACAUG,binding signal,[4],1.22 log2 enrichment (interaction score)
GGCUAGAACUAGUGGAUCCCCCGGCGCCCGGCGGCUCGAGCCCGGGUAAGUGUAAAUUGUCUGCAUGCCGCCGGGCGCCAUGCCUGCAGGUCGACUCUAGAAAACAUG,binding signal,[4],2.64 log2 enrichment (interaction score)
GGCUAGAACUAGUGGAUCCCCCGGCGCCCGGCGGCUCGAGCCCGGGUAAGUGUAAAUAGUCUGCAUGCCGCCGGGCGCCAUGCCUGCAGGUCGACUCUAGAAAACAUG,binding signal,[5],6.49 log2 enrichment (interaction score)
same,binding signal,[6],2.12 log2 enrichment (interaction score)
same,binding signal,[7],5.2 log2 enrichment (interaction score)
same,binding signal,[8],2.6 log2 enrichment (interaction score)
same,binding signal,[3],1.4 log2 enrichment (interaction score)
same,binding signal,[9],4.18 log2 enrichment (interaction score)
same,binding signal,[10],3.28 log2 enrichment (interaction score)
GGCUAGAACUAGUGGAUCCCCCGGCGCCCGGCGGCUCGAGCCCGGGUAAGUGUAUAUAGUCUGCAUGCCGCCGGGCGCCAUGCCUGCAGGUCGACUCUAGAAAACAUG,binding signal,[6],4.34 log2 enrichment (interaction score)
GGCUAGAACUAGUGGAUCCCCCGGCGCCCGGCGGCUCGAGCCCGGGUAAGUGUACAUAGUCUGCAUGCCGCCGGGCGCCAUGCCUGCAGGUCGACUCUAGAAAACAUG,binding signal,[11],2.73 log2 enrichment (interaction score)
GGCUAGAACUAGUGGAUCCCCCGGCGCCCGGCGGCUCGAGCCCGGGUAAGUGUGAAUAGUCUGCAUGCCGCCGGGCGCCAUGCCUGCAGGUCGACUCUAGAAAACAUG,binding signal,[12],4.46 log2 enrichment (interaction score)
same,binding signal,[13],3.04 log2 enrichment (interaction score)
GGCUAGAACUAGUGGAUCCCCCGGCGCCCGGCGGCUCGAGCCCGGGUAAGUGUAAAAAGUCUGCAUGCCGCCGGGCGCCAUGCCUGCAGGUCGACUCUAGAAAACAUG,binding signal,[14],3.09 log2 enrichment (interaction score)
GGCUAGAACUAGUGGAUCCCCCGGCGCCCGGCGGCUCGAGCCCGGGUAAGUGUAAAGAGUCUGCAUGCCGCCGGGCGCCAUGCCUGCAGGUCGACUCUAGAAAACAUG,binding signal,[14],1.53 log2 enrichment (interaction score)
GGCUAGAACUAGUGGAUCCCCCGGCGCCCGGCGGCUCGAGCCCGGGUAAGUGUAAUUAGUCUGCAUGCCGCCGGGCGCCAUGCCUGCAGGUCGACUCUAGAAAACAUG,binding signal,[15],3.86 log2 enrichment (interaction score)
same,binding signal,[16],3.87 log2 enrichment (interaction score)
GGCUAGAACUAGUGGAUCCCCCGGCGCCCGGCGGCUCGAGCCCGGGUAAGUCUAAAUAGUCUGCAUGCCGCCGGGCGCCAUGCCUGCAGGUCGACUCUAGAAAACAUG,binding signal,[17],3.22 log2 enrichment (interaction score)
GGCUAGAACUAGUGGAUCCCCCGGCGCCCGGCGGCUCGAGCCCGGGUAAGUUUAAAUAGUCUGCAUGCCGCCGGGCGCCAUGCCUGCAGGUCGACUCUAGAAAACAUG,binding signal,[17],3.22 log2 enrichment (interaction score)
GGCUAGAACUAGUGGAUCCCCCGGCGCCCGGCGGCUCGAGCCCGGGUAAGCGUAAAUAGUCUGCAUGCCGCCGGGCGCCAUGCCUGCAGGUCGACUCUAGAAAACAUG,binding signal,[10],4.48 log2 enrichment (interaction score)
